# Measured values reported in PubChem BioAssay AID1159580 (chemical genetic matrix, 2015).
# The campaign covered roughly 5,500 compounds. About 2,000 (36%) were called active. Not shown: some 18% with an inconclusive outcome. Some of the results follow. Unmarked numbers belong to inactive results. No stated cut-off is given here; in the data, active means normalized growth mostly below about 0.91 (no sharp cut-off); inconclusive means no clear call, values can overlap the other calls; inactive means mostly above about 0.92.
# Test: chemical genetic growth profiling, strain panel (AID 1159580);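 further: tested at 20 µM; growth read once vehicle control cultures reached saturation at 30 °C; 1 = growth at the plate median or of vehicle wells; lower values mean less growth of the strain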
# Settings: S. cerevisiae deletion strains, growth OD
# [1] = locus YAR019C, strain CDC15, hits give low values
# [2] = locus YBL105C, strain PKC1, hits give low values
# [3] = locus YBR135W, strain CKS1, hits give low values
# [4] = locus YBR136W, strain MEC1, hits give low values
# [5] = locus YBR160W, strain CDC28, hits give low values
# [6] = locus YDL017W, strain CDC7, hits give low values
# [7] = locus YDL028C, strain MPS1, hits give low values
# [8] = locus YDL101C, strain DUN1, hits give low values
# [9] = locus YDL108W, strain KIN28, hits give low values
# [10] = locus YDL132W, strain cdc53, hits give low values
# [11] = locus YDL214C, strain PRR2, hits give low values
# [12] = locus YDR052C, strain DBF4, hits give low values
# [13] = locus YDR054C, strain cdc34, hits give low values
# [14] = locus YDR226W, strain ADK1, hits give low values
# [15] = locus YDR477W, strain SNF1, hits give low values
# [16] = locus YER123W, strain YCK3, hits give low values
# [17] = locus YER133W, strain GLC7, hits give low values
# [18] = locus YFL009W, strain cdc4, hits give low values
# [19] = locus YFL029C, strain CAK1, hits give low values
# [20] = locus YFR003C, strain YPI1, hits give low values
# [21] = locus YFR019W, strain FAB1, hits give low values
# [22] = locus YFR028C, strain CDC14, hits give low values
# [23] = locus YGR040W, strain KSS1, hits give low values
# [24] = locus YGR052W, strain FMP48, hits give low values
# [25] = locus YGR092W, strain DBF2, hits give low values
# [26] = locus YHR030C, strain SLT2, hits give low values
# [27] = locus YHR079C, strain IRE1, hits give low values
# [28] = locus YHR082C, strain KSP1, hits give low values
# [29] = locus YHR205W, strain SCH9, hits give low values
# [30] = locus YIL147C, strain SLN1, hits give low values
# [31] = locus YJL095W, strain BCK1, hits give low values
# [32] = locus YJL128C, strain PBS2, hits give low values
# [33] = locus YJL157C, strain FAR1, hits give low values
# [34] = locus YJR016C, strain ILV3, hits give low values
# [35] = locus YJR066W, strain TOR1 (second series), hits give low values
# [36] = locus YJR066W, strain TOR1, hits give low values
# [37] = locus YKL048C, strain ELM1, hits give low values
# [38] = locus YKL067W, strain YNK1, hits give low values
# [39] = locus YKL101W, strain HSL1, hits give low values
# [40] = locus YKL193C, strain SDS22, hits give low values
# [41] = locus YKL203C, strain TOR2, hits give low values
# [42] = locus YLR113W, strain HOG1, hits give low values
# [43] = locus YLR133W, strain CKI1, hits give low values
# [44] = locus YLR403W, strain SFP1, hits give low values
# [45] = locus YML070W, strain DAK1, hits give low values
# [46] = locus YMR001C, strain CDC5, hits give low values
# [47] = locus YMR205C, strain PFK2 (second series), hits give low values
# [48] = locus YMR277W, strain FCP1, hits give low values
# [49] = locus YNL006W, strain LST8, hits give low values
# [50] = locus YNL020C, strain ARK1, hits give low values
# [51] = locus YNL161W, strain CBK1, hits give low values
# [52] = locus YNL183C, strain NPR1, hits give low values
# [53] = locus YNL207W, strain RIO2, hits give low values
# [54] = locus YNL222W, strain SSU72, hits give low values
# [55] = locus YNL307C, strain MCK1 (second series), hits give low values
# [56] = locus YOL078W, strain AVO1, hits give low values
# [57] = locus YOL136C, strain PFK27, hits give low values
# [58] = locus YOR061W, strain CKA2, hits give low values
# [59] = locus YOR119C, strain RIO1, hits give low values
# [60] = locus YOR231W, strain MKK1, hits give low values
# [61] = locus YOR329C, strain SCD5, hits give low values
# [62] = locus YPL031C, strain PHO85, hits give low values
# [63] = locus YPL153C, strain RAD53, hits give low values
# [64] = locus YPL204W, strain HRR25, hits give low values
# [65] = locus YPL209C, strain IPL1, hits give low values
# [66] = locus YPL256C, strain CLN2, hits give low values
# [67] = locus YPR025C, strain CCL1, hits give low values
# [68] = locus YPR106W, strain ISR1, hits give low values
# [69] = locus YPR111W, strain DBF20, hits give low values
# [70] = strain NNK1, hits give low values
# [71] = strain TSCII, hits give low values
smiles,measurement,setting,value
O=c1c(-c2ccccc2)c(O)c2cccc3c4ccccc4n1c23,normalized growth,[1],0.117 (active)
same,normalized growth,[2],0.121 (active)
same,normalized growth,[3],0.13 (active)
same,normalized growth,[4],0.148 (active)
same,normalized growth,[5],0.215 (active)
same,normalized growth,[6],0.154 (active)
same,normalized growth,[7],0.142 (active)
same,normalized growth,[8],0.226 (active)
same,normalized growth,[9],0.247 (active)
same,normalized growth,[10],0.167 (active)
same,normalized growth,[11],0.0962 (active)
same,normalized growth,[12],0.344 (active)
same,normalized growth,[13],0.128 (active)
same,normalized growth,[14],0.523 (active)
same,normalized growth,[15],0.134 (active)
same,normalized growth,[16],0.113 (active)
same,normalized growth,[17],0.105 (active)
same,normalized growth,[18],0.14 (active)
same,normalized growth,[19],0.115 (active)
same,normalized growth,[20],0.12 (active)
same,normalized growth,[21],0.118 (active)
same,normalized growth,[22],0.145 (active)
same,normalized growth,[23],0.124 (active)
same,normalized growth,[24],0.13 (active)
same,normalized growth,[25],0.11 (active)
same,normalized growth,[26],0.149 (active)
same,normalized growth,[27],0.143 (active)
same,normalized growth,[28],0.157 (active)
same,normalized growth,[29],0.0087 (active)
same,normalized growth,[30],0.123 (active)
same,normalized growth,[31],0.141 (active)
same,normalized growth,[32],0.133 (active)
same,normalized growth,[33],0.0913 (active)
same,normalized growth,[34],0.168 (active)
same,normalized growth,[35],0.131 (active)
same,normalized growth,[36],0.135 (active)
same,normalized growth,[37],0.122 (active)
same,normalized growth,[38],0.0882 (active)
same,normalized growth,[39],0.113 (active)
same,normalized growth,[40],0.139 (active)
same,normalized growth,[41],0.146 (active)
same,normalized growth,[42],0.185 (active)
same,normalized growth,[43],0.106 (active)
same,normalized growth,[44],0.00673 (active)
same,normalized growth,[45],0.0964 (active)
same,normalized growth,[46],0.119 (active)
same,normalized growth,[47],0.1 (active)
same,normalized growth,[48],0.165 (active)
same,normalized growth,[49],0.11 (active)
same,normalized growth,[50],0.115 (active)
same,normalized growth,[51],0.133 (active)
same,normalized growth,[52],0.161 (active)
same,normalized growth,[53],0.131 (active)
same,normalized growth,[54],0.11 (active)
same,normalized growth,[55],0.118 (active)
same,normalized growth,[56],0.123 (active)
same,normalized growth,[57],0.106 (active)
same,normalized growth,[58],0.0936 (active)
same,normalized growth,[59],0.146 (active)
same,normalized growth,[60],0.122 (active)
same,normalized growth,[61],0.12 (active)
same,normalized growth,[62],0.124 (active)
same,normalized growth,[63],0.109 (active)
same,normalized growth,[64],0.126 (active)
same,normalized growth,[65],0.129 (active)
same,normalized growth,[66],0.15 (active)
same,normalized growth,[67],0.149 (active)
same,normalized growth,[68],0.141 (active)
same,normalized growth,[69],0.147 (active)
same,normalized growth,[70],0.114 (active)
same,normalized growth,[71],0.112 (active)
O=c1c(-c2ccccc2)c(O)c2cccc3c4c(n1c23)CCCC4,normalized growth,[1],0.935
same,normalized growth,[2],0.939
same,normalized growth,[3],0.926
same,normalized growth,[4],0.934
same,normalized growth,[5],0.958
same,normalized growth,[6],0.94
same,normalized growth,[7],0.944
same,normalized growth,[8],0.973
same,normalized growth,[9],0.924
same,normalized growth,[10],0.939
same,normalized growth,[11],0.39 (active)
same,normalized growth,[12],0.957
same,normalized growth,[13],0.823 (active)
same,normalized growth,[14],0.94
same,normalized growth,[15],0.342 (active)
same,normalized growth,[16],0.304 (active)
same,normalized growth,[17],0.459 (active)
same,normalized growth,[18],0.929
same,normalized growth,[19],0.934
same,normalized growth,[20],0.952
same,normalized growth,[21],0.233 (active)
same,normalized growth,[22],0.927
same,normalized growth,[23],0.439 (active)
same,normalized growth,[24],0.266 (active)
same,normalized growth,[25],0.172 (active)
same,normalized growth,[26],0.139 (active)
same,normalized growth,[27],0.182 (active)
same,normalized growth,[28],0.186 (active)
same,normalized growth,[29],0.314 (active)
same,normalized growth,[30],0.917
same,normalized growth,[31],0.272 (active)
same,normalized growth,[32],0.906
same,normalized growth,[33],0.243 (active)
same,normalized growth,[34],0.926
same,normalized growth,[35],0.336 (active)
same,normalized growth,[36],0.26 (active)
same,normalized growth,[37],0.485 (active)
same,normalized growth,[38],0.414 (active)
same,normalized growth,[39],0.323 (active)
same,normalized growth,[40],0.934
same,normalized growth,[41],0.283 (active)
same,normalized growth,[42],0.26 (active)
same,normalized growth,[43],0.376 (active)
same,normalized growth,[44],0.263 (active)
same,normalized growth,[45],0.318 (active)
same,normalized growth,[46],0.935
same,normalized growth,[47],0.56 (active)
same,normalized growth,[48],0.933
same,normalized growth,[49],0.932
same,normalized growth,[50],0.282 (active)
same,normalized growth,[51],0.944
same,normalized growth,[52],0.278 (active)
same,normalized growth,[53],0.95
same,normalized growth,[54],0.939
same,normalized growth,[55],0.167 (active)
same,normalized growth,[56],0.927
same,normalized growth,[57],0.195 (active)
same,normalized growth,[58],0.249 (active)
same,normalized growth,[59],0.382 (active)
same,normalized growth,[60],0.25 (active)
same,normalized growth,[61],0.948
same,normalized growth,[62],0.246 (active)
same,normalized growth,[63],0.305 (active)
same,normalized growth,[64],0.273 (active)
same,normalized growth,[65],0.944
same,normalized growth,[66],0.228 (active)
same,normalized growth,[67],0.952
same,normalized growth,[68],0.93
same,normalized growth,[69],0.94
same,normalized growth,[70],0.732 (active)
same,normalized growth,[71],0.918
